Test results reported in PubChem BioAssay.
Entries with a potency or affinity are not part of this list. Records with an inconclusive call do not appear. Unmarked numbers belong to inactive results.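 The calls were made as follows: active = fitted half-maximal concentration for viability loss no higher than twice the top valid dose, in every repeat run; inconclusive = repeat runs disagree, flat partial loss, or poor curve fit; inactive = the rest.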

Assay: IOSE-T80 viability loss, PAX8-independent line – cell-based, cherry-pick, selectivity assay for PAX8 inhibitor project, dose response (AID 687032);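 also: cells exposed to compound for 96 h before reading; 0% = neutral control wells and -100% = 2 µM mitoxantrone kill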
Settings: CellTiterGlo ATP luminescence, 96 h; series mostly up to 35 µM; activity change, negative = viability loss: at the top concentration

SMILES | activity change, negative = viability loss
COc1ccc2c3c([nH]c2c1)[C@H](CO)N(C(=O)Nc1cccc(F)c1)CC31CCN(S(=O)(=O)c2cccc(C)c2)CC1 | 17%
COc1ccc(-c2ccc3c(c2)[C@@H]2[C@@H](CCN2S(=O)(=O)c2ccc(OC)cc2)[C@@H](CO)N3C)cc1 | 2.75%
C[C@@H]1CN([C@H](C)CO)C(=O)c2cc(NC(=O)Nc3ccccc3)ccc2O[C@@H](C)CCCCO[C@@H]1CN(C)CC1CCCCC1 | 12.1%
C[C@@H]1CN([C@H](C)CO)C(=O)CCCn2cc(nn2)CO[C@H]1CN(C)C(=O)Nc1ccc(-c2cccs2)cc1 | 17.8%
C[C@H](CO)N1C[C@H](C)[C@H](CN(C)S(=O)(=O)c2ccc(Cl)cc2)OCCCC[C@H](C)Oc2ccc(NS(=O)(=O)c3ccc(Cl)cc3)cc2C1=O | 0.127%
C[C@H]1CCCCO[C@H](CN(C)Cc2ccc(C(F)(F)F)cc2)[C@@H](C)CN([C@@H](C)CO)C(=O)c2cc(NS(=O)(=O)c3ccc(F)cc3)ccc2O1 | 9.87%
Cc1cccc(S(=O)(=O)N2CC[C@@H]3[C@H](CO)N(C)c4ccc(-c5ccc(C#N)cc5)cc4[C@@H]32)c1 | 19.5%
C[C@@H]1CCCCO[C@@H](CN(C)C(=O)c2ccccc2)[C@H](C)CN([C@H](C)CO)C(=O)c2cc(NC(=O)Nc3ccc(C(F)(F)F)cc3)ccc2O1 | 7.86%
C[C@H]1CN([C@@H](C)CO)S(=O)(=O)c2ccc(C#Cc3ccc(F)cc3)cc2O[C@@H]1CN(C)C(=O)NC1CCCCC1 | 14.3%
C[C@@H]1CCCCO[C@H](CN(C)Cc2ccccc2)[C@@H](C)CN([C@@H](C)CO)C(=O)c2cc(NC(=O)Nc3ccc(C(F)(F)F)cc3)ccc2O1 | -5.61%
O=C(Nc1ccc(C(F)(F)F)cc1)Nc1ccc2c(c1)[C@@H]1C[C@H](CC(=O)N3CCc4ccccc4C3)O[C@H](CO)[C@@H]1O2 | 11.7% [at 30 µM]
CC(C)NC(=O)N(C)C[C@H]1OCCCC[C@@H](C)Oc2ccc(NC(=O)Nc3ccc(C(F)(F)F)cc3)cc2C(=O)N([C@@H](C)CO)C[C@H]1C | 3.16%
COc1cccc(C#Cc2ccc3c(c2)O[C@@H](CN(C)C(=O)c2ccccn2)[C@H](C)CN([C@@H](C)CO)S3(=O)=O)c1 | 18.3%
C[C@@H]1CCCCO[C@@H](CN(C)C(=O)Nc2ccc(C(F)(F)F)cc2)[C@H](C)CN([C@H](C)CO)C(=O)c2cc(NS(=O)(=O)c3ccc(Cl)cc3)ccc2O1 | 10.7%
C[C@@H]1CCCCO[C@@H](CN(C)S(=O)(=O)c2ccc(F)cc2)[C@H](C)CN([C@H](C)CO)C(=O)c2cc(NS(=O)(=O)c3ccc(Cl)cc3)ccc2O1 | 11.9%
CC(C)CC1NC(=S)N(Cc2ccccc2)C1=O (stereo unspecified) | 9.71%
CC(C)CC#Cc1ccc2c(c1)O[C@H](CN(C)S(=O)(=O)c1ccc(F)cc1)[C@@H](C)CN([C@@H](C)CO)S2(=O)=O | 18.4%
C[C@@H]1CCCCO[C@H](CN(C)CC2CCCCC2)[C@H](C)CN([C@@H](C)CO)C(=O)c2cc(NC(=O)Nc3ccccc3)ccc2O1 | 13.9%
C[C@H]1CCCCO[C@H](CN(C)Cc2ccc(C(F)(F)F)cc2)[C@@H](C)CN([C@@H](C)CO)C(=O)c2cc(NS(=O)(=O)c3cccs3)ccc2O1 | 10.6%
C[C@@H]1CCCCO[C@H](CN(C)C(=O)Nc2ccc(C(F)(F)F)cc2)[C@@H](C)CN([C@@H](C)CO)C(=O)c2cc(NC(=O)Nc3ccc(C(F)(F)F)cc3)ccc2O1 | 9.32%
COc1cccc(S(=O)(=O)N2CCCCN3[C@@H](CO)[C@@H](c4ccc(C#CCC(C)C)cc4)[C@@H]3C2)c1 | 19.4%
C[C@H]1CCCCO[C@@H](CN(C)Cc2ccc3c(c2)OCO3)[C@@H](C)CN([C@@H](C)CO)C(=O)c2cc(NC(=O)Nc3ccc(F)cc3)ccc2O1 | 0.16%
Cc1ccc(S(=O)(=O)Nc2ccc3c(c2)C(=O)N([C@H](C)CO)C[C@@H](C)[C@H](CN(C)Cc2ccc(Cl)c(Cl)c2)OCCCC[C@H](C)O3)cc1 | 14.7%
C[C@@H]1CN([C@H](C)CO)S(=O)(=O)c2ccc(-c3ccc(C#N)cc3)cc2O[C@@H]1CN(C)Cc1cccc(F)c1 | 16.6%
C[C@H]1CN([C@@H](C)CO)C(=O)Cc2cc(NC(=O)NC3CCCCC3)ccc2O[C@H]1CN(C)Cc1ccc(-c2ccccc2)cc1 | 9.96%
O=C(Nc1ccc(F)cc1)N1CC(=O)N2[C@@H](CO)[C@@H](c3ccc(C#Cc4ccc(F)cc4)cc3)[C@@H]2C1 | 17.2%
